Bioassay records deposited in PubChem BioAssay by Center for Chemical Genomics, University of Michigan.
The sample as a whole holds a higher share of hits than the screen did.
Dicer processing: human Dicer pre-microRNA cleavage inhibition | Q9UPY3 | cat-ELCCA pre-miR-21 Dicer processing, chemiluminescence; active compounds read high | z-score at 25 µM | actives 6% (n = 47,000) | AID 1347074; in the data active = z-score above about 3, passing the limit was not always enough;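 also: plate controls were vehicle for no effect and no enzyme for full effect; higher signal means more uncleaved substrate so more Dicer inhibition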
Target sequence (Q9UPY3 whole entry, looked up): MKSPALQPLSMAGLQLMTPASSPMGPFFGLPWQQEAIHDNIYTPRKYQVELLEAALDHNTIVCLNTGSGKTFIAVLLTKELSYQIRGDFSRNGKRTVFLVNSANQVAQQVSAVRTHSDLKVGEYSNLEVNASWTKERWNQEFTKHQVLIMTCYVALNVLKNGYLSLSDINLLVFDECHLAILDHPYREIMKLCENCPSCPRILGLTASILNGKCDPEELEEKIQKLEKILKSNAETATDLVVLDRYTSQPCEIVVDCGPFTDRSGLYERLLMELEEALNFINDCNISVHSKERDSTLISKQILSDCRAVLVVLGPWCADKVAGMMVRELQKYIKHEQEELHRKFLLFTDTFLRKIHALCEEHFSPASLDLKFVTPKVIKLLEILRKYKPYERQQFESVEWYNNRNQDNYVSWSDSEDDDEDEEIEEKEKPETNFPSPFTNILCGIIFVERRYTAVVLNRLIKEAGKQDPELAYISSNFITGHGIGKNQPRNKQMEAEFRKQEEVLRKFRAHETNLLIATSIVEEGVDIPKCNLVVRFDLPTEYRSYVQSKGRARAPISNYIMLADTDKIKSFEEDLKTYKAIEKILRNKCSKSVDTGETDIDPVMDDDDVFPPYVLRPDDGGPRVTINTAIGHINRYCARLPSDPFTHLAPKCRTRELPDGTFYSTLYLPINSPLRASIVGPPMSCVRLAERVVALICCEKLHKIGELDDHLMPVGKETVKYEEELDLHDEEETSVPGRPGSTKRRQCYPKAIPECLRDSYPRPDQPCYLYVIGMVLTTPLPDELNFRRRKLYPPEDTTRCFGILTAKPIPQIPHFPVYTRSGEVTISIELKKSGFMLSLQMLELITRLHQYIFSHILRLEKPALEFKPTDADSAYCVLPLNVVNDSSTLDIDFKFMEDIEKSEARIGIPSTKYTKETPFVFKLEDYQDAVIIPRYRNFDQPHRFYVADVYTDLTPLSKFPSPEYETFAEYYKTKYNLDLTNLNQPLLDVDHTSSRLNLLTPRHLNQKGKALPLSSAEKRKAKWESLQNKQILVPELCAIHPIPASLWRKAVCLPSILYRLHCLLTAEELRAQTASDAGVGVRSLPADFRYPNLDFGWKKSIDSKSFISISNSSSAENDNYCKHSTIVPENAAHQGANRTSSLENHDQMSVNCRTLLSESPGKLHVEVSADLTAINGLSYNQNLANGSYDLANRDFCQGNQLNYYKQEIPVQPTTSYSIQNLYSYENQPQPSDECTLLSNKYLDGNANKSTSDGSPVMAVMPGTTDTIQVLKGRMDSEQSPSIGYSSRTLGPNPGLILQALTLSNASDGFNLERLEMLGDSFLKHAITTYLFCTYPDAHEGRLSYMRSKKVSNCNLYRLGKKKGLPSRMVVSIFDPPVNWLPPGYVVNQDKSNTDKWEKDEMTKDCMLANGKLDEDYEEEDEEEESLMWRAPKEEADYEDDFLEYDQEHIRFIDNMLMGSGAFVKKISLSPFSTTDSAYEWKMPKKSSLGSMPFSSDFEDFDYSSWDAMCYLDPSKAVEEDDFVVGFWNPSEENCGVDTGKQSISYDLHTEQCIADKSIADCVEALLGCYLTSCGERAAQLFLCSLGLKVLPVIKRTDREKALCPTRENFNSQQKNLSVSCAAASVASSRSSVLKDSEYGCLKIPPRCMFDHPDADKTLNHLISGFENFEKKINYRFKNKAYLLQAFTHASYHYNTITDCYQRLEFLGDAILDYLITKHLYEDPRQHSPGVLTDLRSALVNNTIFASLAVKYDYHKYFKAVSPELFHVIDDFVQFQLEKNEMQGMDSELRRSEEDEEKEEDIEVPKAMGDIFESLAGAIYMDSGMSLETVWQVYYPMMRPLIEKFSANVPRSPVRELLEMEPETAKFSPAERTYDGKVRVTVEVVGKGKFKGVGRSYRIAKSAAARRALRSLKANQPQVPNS
The depositor's hits bear a star.

SMILES	Dicer processing
O=C1OC(c2ccc(Cl)cc2)=N/C1=C/c1cccc([N+](=O)[O-])c1	3.63*
Cc1ccc(O)c(C2=NN3C(C2)c2ccccc2OC3c2ccncc2)c1 (stereo not drawn)	2.29
CCCCOc1ccc(N2C(=O)C3CC(C)=C(C)CC3C2=O)cc1 (stereo not drawn)	0.63
COc1ccc(OCc2nnc(NC(=O)Nc3ccccc3F)s2)cc1	2.06
CCOc1ccc(/C(O)=C2/C(=O)C(=O)N(CCCOC)C23C(=O)N(C)c2ccccc23)cc1 (stereo not drawn)	2.46
CSC1=N/C(=C\c2ccccc2OCc2ccccc2)C(=O)S1	0.07
Cc1ccc2c(c1)NC(c1ccccc1)C1=C(CC(C)(C)CC1=O)N2 (stereo not drawn)	-1.42
CCOC(=O)C(CCC(=O)O)(CCC(=O)O)C(C)=O	-0.2
CN(C)CCCN1C(=O)C(=O)/C(=C(\O)c2ccc(Cl)cc2)C12C(=O)N(C)c1ccccc12 (stereo not drawn)	1.95
Cc1ccc(CNCc2ccc3c(c2)OCO3)s1	-0.56
COc1ccccc1NC(=O)Nc1nnc(COc2ccccc2F)s1	4.8*
O=C(O)/C=C/C(=O)NCc1ccc(Cl)c(Cl)c1	-1.8
N#CCc1ccc(NC(=O)Nc2cccc3ccccc23)cc1	-0.09
CS/C(=N\S(=O)(=O)c1ccccc1)N1CCCCC1	0.88
C[C@@]1(C2CCCC2)Cc2cc(OCC(=O)O)c(Cl)c(Cl)c2C1=O	-0.74
Cc1c(NC(=O)CSc2nc(-c3ccccc3)cc(C(F)(F)F)n2)c(=O)n(-c2ccccc2)n1C	0.24
CC1CCN(C(=O)c2nn3c(c2Cl)NC(c2ccco2)CC3C(F)(F)F)CC1 (stereo not drawn)	4.02*
O=C(CSc1nn2cnnc2s1)N1CCc2ccccc21	3.15*
COc1ccc(O)c(C(=O)CC(=O)c2ccc(F)cc2)c1	-0.32
O=C(COc1ccccc1SCc1ccc(Cl)cc1)NNC(=O)c1cccc(C(F)(F)F)c1	-0.68
Cc1ccc(/C(O)=C2/C(=O)C(=O)N(CCN3CCOCC3)C23C(=O)N(C)c2ccccc23)cc1F (stereo not drawn)	4.18*
CC(C)(C)c1ccc(-c2nc(NC(=O)CSc3nnc4ccccn34)ns2)cc1	3.05*
CN(NC(=O)c1ccc(C(F)(F)F)cc1)c1cnn(-c2ccc(F)c(Cl)c2)c(=O)c1Cl	-0.92
COc1ccc(/C=N/NS(=O)(=O)c2ccc(Cl)cc2)cc1OC	3.54*
COc1ccc(C2CC(c3ccccc3O)=NN2)cc1 (stereo not drawn)	4.15*
SMILES	Dicer processing
O=S(=O)(Nc1ccccc1)c1ccc(-c2ccc(S(=O)(=O)Nc3ccccc3)cc2)cc1	-0.35
Cc1cc(C)c(NC(=S)NCc2csc3ccccc23)c(C)c1	2.55
COc1cccc(NC(=O)Nc2nnc(COc3ccc(F)cc3)s2)c1	4.42*
COC(=O)c1c(NC(C)=O)sc2c1CCS2	-0.31
Cn1c(=O)c2c(nc(Sc3ccc(Cl)cc3)n2C)n(C)c1=O	3.14*
OCCN1CCN(c2ncnc3sc4c(c23)CCCC4)CC1	4.45*
O=C(O)C1CCCCN1S(=O)(=O)c1ccc2ccccc2c1 (stereo not drawn)	-0.45
C#CCSc1nsc(SCC#C)c1C#N	-0.37
CC(=O)CSc1n[nH]c(-c2ccc(Cl)cc2)n1	-0.83
COC(=O)c1csc2c(C(F)(F)F)cc(N3CCN(C(=O)c4cccs4)CC3)nc12	0.81
Fc1ccc(CSc2nnc3sc4ccccc4n23)cc1	1.18
Nc1nc(N2CCCC2)ncc1S(=O)(=O)c1ccc(C(F)(F)F)cn1	-1.62
COc1ccc(O)c(C2=NN3C(C2)c2cccc(OC)c2OC3c2ccccc2F)c1 (stereo not drawn)	0.02
O=c1c2ccccc2nc(SCc2ccc([N+](=O)[O-])cc2)n1Cc1ccc([N+](=O)[O-])cc1	1.08
O=C(C1=C(O)C(=O)N(Cc2cccnc2)C1c1ccccc1F)c1cccs1 (stereo not drawn)	1.2
COc1ccc(-c2cc(-c3cccs3)[nH]c(=S)c2C#N)cc1	1.06
COc1ccc2nc(C)cc(Cl)c2c1	2.67
Clc1ccccc1-c1cc2ccccc2[nH]1	3.96*
COc1cc2nc3c4ccccc4n(C(C)C)c3nc2cc1OC	3.4*
N#Cc1nc(COc2ccccc2Cl)oc1N1CCOCC1	0.78
CSc1cccc(NC(=O)c2c(C)cc(C)cc2CC(C)(C)C(=O)O)c1	-0.29
C(#Cc1ccccc1)CN1CCN(C/C=C/c2ccccc2)CC1	0.39
Cc1ccc(C(=O)Nc2cnc3sccn3c2=O)cc1	0.32
CCN(CC)c1ccc(Nc2nc(-c3ccc(O)cc3O)cs2)cc1	0.74
Cc1cc(C)nc(SCCc2ccncc2)n1	3.59*
SMILES	Dicer processing
Clc1ccc(-c2cn3cc(Cc4ccccc4)sc3n2)cc1	2.41
COc1ccc(-c2c(C(F)(F)F)oc3cc(O)cc(O)c3c2=O)cc1	5.28*
O=C(c1nn2c(c1Cl)NC(c1ccco1)CC2C(F)(F)F)N1CCCC1 (stereo not drawn)	2.42
O=C(CSc1nnnn1-c1ccccc1)Nc1cccc(F)c1	0.09
CCn1nc(C)c(Br)c1-c1nc(CS(=O)(=O)c2ccc(F)cc2)no1	-0.42
CCSc1nc2c(c(=O)[nH]1)C1(CCCC1)Cc1ccccc1-2	0.22
O=C(O)C1CCC(c2ccc(Cl)cc2)CC1 (stereo not drawn)	-0.42
CC(C)S(=O)(=O)C/C(N)=N/OS(=O)(=O)c1cc(Cl)ccc1Cl	-1.61
O=C1c2ccccc2C(=O)N1CNc1ccccc1Oc1ccc(Cl)cc1Cl	-0.05
CCOC(=O)CSc1nc(NC)c2c3c(sc2n1)CCCC3	3.17*
CSc1nnc2c(n1)OC(C1CC=C(C)CC1)Nc1ccccc1-2 (stereo not drawn)	3.21*
Cc1cccc(S(=O)(=O)Nc2cccc(-c3cn4ccc(C)cc4n3)c2)c1	1.42
O=C(Nc1cccc(C(F)(F)F)c1)c1cc(-c2ccccc2)c(C(F)(F)F)s1	0.8
CC(=O)Oc1ccc2occ(C(=O)c3ccc(Cl)cc3)c2c1	5.83
O=C(c1ccc(Br)cc1)c1ccc2c(c1)Cc1ccccc1-2	-0.53
N#Cc1c(-c2ccc(F)cc2)c2c([nH]c1=O)-c1ccccc1OC2	1.5
CC(C)(C)NC(=S)N/N=C/c1ccccc1O	5.74
N#C/C(=N\Nc1ccc(Cl)cc1)C(=O)C1CC1	2.48
CC(=O)/C(C#N)=C(\N)SCc1c(Cl)cccc1Cl	-0.24
Cc1ccc(O)c(C(=O)NNC(=S)Nc2ccc(Cl)cc2)c1	5.4*
Cc1ccccc1-n1c(N)cc(=O)[nH]c1=O	0.11
Cc1c(N)cccc1-c1nc2ccccc2o1	0.93
O=C1C2ON(c3ccccc3)C(c3ccco3)C2C(=O)N1c1ccc(Br)cc1 (stereo not drawn)	0.66
COc1ccc(N=Nc2c(O)c(O)cc3ccccc23)cc1	2.26
CC1CN(c2cccc(Cl)c2)c2nc3c(c(=O)n(CC(=O)O)c(=O)n3C)n2C1 (stereo not drawn)	-6.91
SMILES	Dicer processing
CN1C/C(=C\c2ccccc2)C(=O)/C(=C/c2ccccc2)C1	-1.55
O=C(O)c1ccccc1CSc1ccc(C(F)(F)F)cn1	0.39
O=C(C1COc2ccccc2O1)N1CCCC1 (stereo not drawn)	1.09
CCCCCCCSc1nnc2[nH]c(=O)cc(N)n12	2.46
CC(C)(C)SC(=S)SCC(=O)c1ccc([N+](=O)[O-])cc1	-1.47
COCCN1C(=O)C(=O)/C(=C(\O)c2ccc(OC)cc2)C12C(=O)N(C)c1ccccc12 (stereo not drawn)	-0.25
CSc1nnc2c(n1)OC(c1ccc(N(C)C)cc1)N(C(C)=O)c1ccccc1-2 (stereo not drawn)	2
Cc1ccc2oc(NC(=O)N3CCOCC3)cc(=O)c2c1	-0.18
O=C(NC1CCCC1)C1c2ccccc2Oc2ccccc21	4.31*
